The first experiment has as its system LXRb homodimer (NR concentration 270 nM). Kind of experiment: PBM binding z-score (relative to random genomic background probes); higher = stronger binding; sequences stand for … in GC…GCGATTGACAGCGTAGAATGAAGG
The method in brief:
(§1)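 Custom Agilent 4×180K protein-binding microarrays carried double-stranded probes, each with a 34-nt variable region. These regions held direct-repeat seeds, single-nucleotide variants, half-site ablations and random human genomic background sequences. Ligand-free nuclear receptor dimers were incubated on the arrays for 1 h, antibodies against each partner (one per run) detected binding, and scanned fluorescence was regression-normalized. Binding z-scores take the random background probes as reference.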
For AGTCGAAGTTCACTAGGTAACGTAAGATTCAGCT, the PBM binding z-score is -0.107.

Take GCTAGTTGGTCCGTAAAAGGTCACACACCGGTCG: the PBM binding z-score was 0.618.

CGAACTAGGTCAGAACAGGACAGTGAAGGATGAT returned a PBM binding z-score of -0.174.

In the case of CGAAATAGGTCAGAACAGGACAGTGAAGGATGAT, the PBM binding z-score stood at 0.228.

As to TAGCCTAGGTCATTCTGGGGCCAGTATAGAAAGC, the PBM binding z-score stood at 1.34.

Regarding ATACCAAGGTGATCGTGACGTCGTTGATACTAAC, the PBM binding z-score was -0.176.

The sequence CGTCCAAGGTCAAGGTTAGTGAAAGAGACTCGAA displayed a PBM binding z-score of 0.41.

For the sequence TCGAGTAGGTTAGTCGGGGGATTCAGCCAACATA, the PBM binding z-score amounted to 6.46.

Take GCTCGGAGGGCAAGGTCAGAGCTTTGTCCGTAGA: the PBM binding z-score is -1.03.

CCGAGTAGGTTATGGGGCATTCATGCAACGGTGA yielded a PBM binding z-score of -0.214.

Sequence ACTAGCAGTCCAAGGGTCACTCAAGATTAGTCCG yielded a PBM binding z-score of -0.249.

Turning to ATCGAAAGGTCCTGAGGTGAGTATACAGAAAGGC, the PBM binding z-score was -0.388.

For the sequence AGTCAAAGTTCACTTGGTAACGTAAGATTCAGCT, the PBM binding z-score worked out at 1.63.

As to TCTAGCACGCCAGAGGGTCACTCAAGAGGTACGG, the PBM binding z-score was -0.814.

Turning to CCAACTAGGTCAAGGTCAAAGTCGGTTTGTGCCA, the PBM binding z-score was 1.43.

With TCAGACAGGTGAAGGTAACACAGGTACGCAGTCG, the PBM binding z-score came to 0.0867.

TTACCAAGGTGAGCTGAGGTCGTCGATCCAACTC registered a PBM binding z-score of -1.82.

TCATATAGGTAAATGCTAGGTGAGAGTCCGATCT: the PBM binding z-score is -0.13.

In turn, TCTTGTAGATTAAAGGTTAAGAAAGCCGAAGCCT registered a PBM binding z-score of 0.134.

In the case of TCAGACAGGTGCAGGTAACTCAGGTACGCAGTCG, the PBM binding z-score was -0.936.

In turn, CGTCAAAGTTCAACTAAAGTAACGTAAAGCACGC came in with a PBM binding z-score of 2.66.

For the sequence AATACAGGGTCACTAGGCCAGACTAGGTACGAAT, the PBM binding z-score is 0.693.

TTACCATGGTGAGCTGAGGTCGTTGATCCAACTC gave a PBM binding z-score of -1.05.

CAGCCTAGGTCAGGGCCAGTAAAGGAGGAACGTT gave a PBM binding z-score of -1.1.

On to TCTTGTAGATCAATAGAGTTTAAGAAAGTGCGCT, for which the PBM binding z-score is -0.184.

The sequence TCGAGGAGGTTACCAATGGGGCATTCAGCTTTCT came in with a PBM binding z-score of -0.369.

On to CGTCCAAGGTCAGAGATGTCAGTGAATGCCGAGT, for which the PBM binding z-score was -0.161.

For CACACTAGGTCACGAAAGGTCAAAGTCGAATGAC, the PBM binding z-score turned out to be 3.53.

On to GATACAGGGTCAGCTAGAGGCAAGAGTATGGAAA, for which the PBM binding z-score was -0.0863.

With CGAACTAGGTCACAACAGGACAGTGAAGGATGAT, the PBM binding z-score was determined as 0.119.

For ATATGTAGGTTTAGGGTCATTCAGGTTGGTTCGC, the PBM binding z-score amounted to 1.36.

As for CCGACTGGGGCAAGGTTAGCATAACGCACAGCCA, the PBM binding z-score is -1.24.

CGTCCAAGGTCATCGGAGGTCAGTGAAGACAGAT registered a PBM binding z-score of 1.29.

The sequence TCTCGGAGGACACGAAAGGTCAGAGTTCGACATC displayed a PBM binding z-score of 0.134.

CCTACTGGCCCACGAAAGGTCATTGATTCAGTGA returned a PBM binding z-score of 0.684.

With TCATATAGGTAAAGGCGAAAGTCGAACGATATGA, the PBM binding z-score is -0.044.

The sequence CAAACTAGGTCAGAGAGGTCAAAGTCCGTGCGTA showed a PBM binding z-score of 1.48.

As to TAGCCTAGGTCAGATCGGGCCAGTATCCGCTATA, the PBM binding z-score is -0.472.

With CTCGAAAGGCCGGTTGAGGTGAGTATACGGATAA, the PBM binding z-score is -0.709.

The next experiment relates to PPARa:RXRa (NR concentration 270 nM, RXRa partner concentration 90 nM). Described as above. In outline:
as §1
Sequence AGTCGAAGTTCACTAGGTAACGTAAGATTCAGCT yielded a PBM binding z-score of 2.81.

In the case of GCTAGTTGGTCCGTAAAAGGTCACACACCGGTCG, the PBM binding z-score turned out to be 4.14.

For CGAACTAGGTCAGAACAGGACAGTGAAGGATGAT, the PBM binding z-score worked out at 2.78.

The sequence CGAAATAGGTCAGAACAGGACAGTGAAGGATGAT displayed a PBM binding z-score of 3.89.

The sequence TAGCCTAGGTCATTCTGGGGCCAGTATAGAAAGC displayed a PBM binding z-score of 3.37.

Regarding ATACCAAGGTGATCGTGACGTCGTTGATACTAAC, the PBM binding z-score amounted to 0.36.

Turning to CGTCCAAGGTCAAGGTTAGTGAAAGAGACTCGAA, the PBM binding z-score is 5.63.

In turn, TCGAGTAGGTTAGTCGGGGGATTCAGCCAACATA returned a PBM binding z-score of 1.13.

GCTCGGAGGGCAAGGTCAGAGCTTTGTCCGTAGA came in with a PBM binding z-score of 3.

As to CCGAGTAGGTTATGGGGCATTCATGCAACGGTGA, the PBM binding z-score came out at 2.26.

ACTAGCAGTCCAAGGGTCACTCAAGATTAGTCCG returned a PBM binding z-score of 3.41.

In the case of ATCGAAAGGTCCTGAGGTGAGTATACAGAAAGGC, the PBM binding z-score was 1.21.

In turn, AGTCAAAGTTCACTTGGTAACGTAAGATTCAGCT gave a PBM binding z-score of 3.85.

For the sequence TCTAGCACGCCAGAGGGTCACTCAAGAGGTACGG, the PBM binding z-score came out at 2.01.

CCAACTAGGTCAAGGTCAAAGTCGGTTTGTGCCA: the PBM binding z-score came to 6.14.

For the sequence TCAGACAGGTGAAGGTAACACAGGTACGCAGTCG, the PBM binding z-score was 1.53.

As for TTACCAAGGTGAGCTGAGGTCGTCGATCCAACTC, the PBM binding z-score was determined as 1.82.

For the sequence TCATATAGGTAAATGCTAGGTGAGAGTCCGATCT, the PBM binding z-score worked out at 1.05.

TCTTGTAGATTAAAGGTTAAGAAAGCCGAAGCCT gave a PBM binding z-score of 3.56.

The sequence TCAGACAGGTGCAGGTAACTCAGGTACGCAGTCG yielded a PBM binding z-score of 0.506.

Sequence CGTCAAAGTTCAACTAAAGTAACGTAAAGCACGC came in with a PBM binding z-score of 4.93.

Turning to AATACAGGGTCACTAGGCCAGACTAGGTACGAAT, the PBM binding z-score turned out to be 5.84.

With TTACCATGGTGAGCTGAGGTCGTTGATCCAACTC, the PBM binding z-score came out at 0.702.

On to CAGCCTAGGTCAGGGCCAGTAAAGGAGGAACGTT, for which the PBM binding z-score stood at 2.26.

Regarding TCTTGTAGATCAATAGAGTTTAAGAAAGTGCGCT, the PBM binding z-score was found to be 0.514.

As to TCGAGGAGGTTACCAATGGGGCATTCAGCTTTCT, the PBM binding z-score is 2.29.

As to CGTCCAAGGTCAGAGATGTCAGTGAATGCCGAGT, the PBM binding z-score is 3.59.

For the sequence CACACTAGGTCACGAAAGGTCAAAGTCGAATGAC, the PBM binding z-score was 6.67.

GATACAGGGTCAGCTAGAGGCAAGAGTATGGAAA: the PBM binding z-score stood at 4.69.

On to CGAACTAGGTCACAACAGGACAGTGAAGGATGAT, for which the PBM binding z-score came to 4.65.

As for ATATGTAGGTTTAGGGTCATTCAGGTTGGTTCGC, the PBM binding z-score was 4.59.

CCGACTGGGGCAAGGTTAGCATAACGCACAGCCA had a PBM binding z-score of 1.23.

Take CGTCCAAGGTCATCGGAGGTCAGTGAAGACAGAT: the PBM binding z-score worked out at 5.95.

For the sequence TCTCGGAGGACACGAAAGGTCAGAGTTCGACATC, the PBM binding z-score was determined as 3.71.

Sequence CCTACTGGCCCACGAAAGGTCATTGATTCAGTGA registered a PBM binding z-score of 4.2.

On to TCATATAGGTAAAGGCGAAAGTCGAACGATATGA, for which the PBM binding z-score amounted to 1.3.

Consider CAAACTAGGTCAGAGAGGTCAAAGTCCGTGCGTA, for which the PBM binding z-score was 6.07.

TAGCCTAGGTCAGATCGGGCCAGTATCCGCTATA: the PBM binding z-score amounted to 1.69.

As to CTCGAAAGGCCGGTTGAGGTGAGTATACGGATAA, the PBM binding z-score is -0.134.

Source of the values: the supplement of paper PMC6555819.
